HT1080 IDH1KD tx = qHTS for induction of synthetic lethality in tumor cells producing 2HG: qHTS for the HT-1080-IDH1KD cell line. actives 2% (n = 360,000). AID 686971, 2013. HT-1080 IDH1 knockdown viability, ATP luminescence, 48 h. Potency, µM (doses to about 46.1 µM), hits mostly cytotoxic
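Cytotoxicity counter-line: IDH1KD HT-1080, 48 h, CellTiter-Glo. Curves classed by r2, magnitude and activity.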
HT1080NT lethal = qHTS for induction of synthetic lethality in tumor cells producing 2HG: qHTS for the HT-1080-NT fibrosarcoma cell line | HT-1080-NT fibrosarcoma viability, CellTiter-Glo ATP luminescence, 48 h | Potency, µM (titrated, usually from 46.1 µM), hits mostly cytotoxic | actives 1.6% (n = 360,000);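 note: NT is the 2HG producing partner of a matched IDH1 knockdown line; nearly all actives have a fitted effect of over 55% in size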
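Fibrosarcoma NT cells, 750 per well in 5% FBS RPMI, were exposed to compound for 48 hours. Viability: CellTiter-Glo luminescence.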
TDP1 cell noCPT = qHTS for Inhibitors of human tyrosyl-DNA phosphodiesterase 1 (TDP1): qHTS in cells in absence of CPT; Potency, µM (highest dose often 46.2 µM), hits mostly inhibitors; DT40 Tdp1-/- hTDP1 cells, no CPT, ATP luminescence, 48 h; actives 15% (n = 420,000); note: nearly all actives have a fitted effect of over 55% in size
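Camptothecin absent (DMSO only). Human TDP1-complemented DT40 knockout cells, 400 cells/well, 37 °C for minimum 48 hr; ATP measured via CellTiter-Glo, 30 min dark incubation, luminescence.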
TDP1 cell CPT = qHTS for Inhibitors of human tyrosyl-DNA phosphodiesterase 1 (TDP1): qHTS in cells in presence of CPT; AID 686979, 2013; chicken DT40 Tdp1-/-;hTDP1 cells + 20 nM CPT, ATP luminescence, 48 h; actives 12% (n = 420,000); Potency, µM (titrated, usually from 46.2 µM), most hits filed as inhibitors; note: nearly all actives have a fitted effect of over 55% in size
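Chicken DT40 Tdp1-/- cells complemented with human TDP1, 400 cells/well, exposed to compounds plus 20 nM camptothecin for at least 48 h at 37 C; viability read as ATP content by CellTiter-Glo luminescence.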
KB-V1 MDR tox = qHTS assay for MDR1-selective chemotherapeutics: Primary screen using the drug-selected MDR subline cells KB-V1. KB-V1 MDR cells viability, CellTiter-Glo, 72 h. actives 3.4% (n = 400,000). Potency, µM (top dose mostly 46.1 µM), actives largely listed as cytotoxic; note: nearly all actives have a fitted effect of over 60% in size
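Readout: CellTiter-Glo luminescence, 10 min after addition. Cells: KB-V1 MDR subline, 72 h at 37 degrees C with compound. Analysis: corrected, normalized data fitted to concentration-effect curves.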
KB-3-1 tox = qHTS assay for MDR1-selective chemotherapeutics: Primary screen using the parental adenocarcinoma cell KB-3-1 | actives 1.4% (n = 400,000) | AID 1347075, 2019 | Potency, µM (highest dose often 46.1 µM), most hits filed as cytotoxic | KB-3-1 viability, CellTiter-Glo ATP luminescence, 72 h; note: nearly all actives have a fitted effect of over 60% in size
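Screening of KB-3-1 cells (DMEM, 10% FBS, phenol-red free) ran from lowest to highest compound concentration; after 72 h at 37 °C viability was read luminescently and curves fitted.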
Of the large screens only hits and unclear results are named; the others gave an inactive call. Shown are actives, neighbours in structure and some others; about 19% of the full set was active somewhere. Calls come from the whole dose curve; as a rule, active = well fitted curve in the direction sought with a large enough effect; inconclusive = small, poorly fitted or top-dose-only effect, or another doubt; inactive = no such curve, though single readings can be large; an effect the other way counts as inactive or inconclusive.

CC(C)c1ccc(NC(=S)Nc2ccc3[nH]c(=O)[nH]c3c2)cc1	KB-V1 MDR tox inconclusive
NCCN1CCN(CC(=O)N2c3ccccc3C(=O)Nc3cccnc32)CC1	none (no result: HT1080 IDH1KD tx, HT1080NT lethal, TDP1 cell noCPT, TDP1 cell CPT)
COc1ccc(/C=C/c2ccc3cccc(O)c3n2)cc1Br	TDP1 cell noCPT 5.2µM, TDP1 cell CPT 5.8µM, KB-3-1 tox inconclusive
CCO/C=C/C(O)(CNC(=O)c1ccc(C(C)(C)C)cc1)C(F)(F)F (stereo not given)	TDP1 cell noCPT 16µM, TDP1 cell CPT inconclusive, KB-3-1 tox inconclusive
CCc1nc2ccccc2[nH]c1=O	KB-V1 MDR tox inconclusive
CNC(=S)N/N=C/c1c(C(=O)OC)cnn1-c1ccc(F)cc1F	TDP1 cell noCPT 16µM, TDP1 cell CPT inconclusive, KB-V1 MDR tox inconclusive
O=C(Oc1ccc(C(=S)N2CCOCC2)cc1)c1cccc(Cl)c1	none
CCC1(c2ccccc2)NC(=O)N(CC(=O)Nc2cc(S(=O)(=O)N3CCCCC3)ccc2OC(C)C)C1=O (stereo not given)	TDP1 cell noCPT inconclusive, TDP1 cell CPT 23µM
Cc1ccc(C(=O)Nc2cccc(C(F)(F)F)c2)cc1NC(=O)c1ccno1	TDP1 cell noCPT 11.6µM, TDP1 cell CPT inconclusive
O=C(N/N=C\c1ccc([N+](=O)[O-])s1)C1COc2ccccc2O1 (stereo not given)	HT1080NT lethal inconclusive, TDP1 cell noCPT 5.8µM, TDP1 cell CPT 2.9µM
CCC(C)(C)NC(=O)C(c1ccc(C)cc1)N(Cc1ccco1)C(=O)CCC(=O)Nc1nccs1 (stereo not given)	TDP1 cell noCPT inconclusive, TDP1 cell CPT inconclusive
NC(=O)c1oc2ccccc2c1NC(=O)c1ccc([N+](=O)[O-])o1	HT1080 IDH1KD tx 2.1µM, HT1080NT lethal 1.5µM, TDP1 cell noCPT 0.58µM, TDP1 cell CPT 0.73µM, KB-V1 MDR tox 7.3µM, KB-3-1 tox 3.7µM
CCOC(=O)c1cc(-c2ccccc2)n(CCC(=O)Nc2ccc(Cl)c(C(F)(F)F)c2)c1C	TDP1 cell noCPT 4.6µM, TDP1 cell CPT 3.7µM, KB-V1 MDR tox inconclusive, KB-3-1 tox inconclusive (no result: HT1080 IDH1KD tx, HT1080NT lethal)
Cc1nnsc1C(=O)NC1CCCc2c1cnn2-c1cc(F)cc(F)c1 (stereo not given)	none
Cc1ccc(C)c(N)c1	none
CCOc1ccc(-n2c(=O)c3c(C)c(C)sc3n(CC(=O)c3ccccc3)c2=O)cc1	TDP1 cell noCPT 16µM, TDP1 cell CPT 13µM (no result: HT1080 IDH1KD tx, HT1080NT lethal)
Cc1ccc(C)c(CNC(=O)c2cnc3sc(N4CCCC4)nn3c2=O)c1	TDP1 cell noCPT 18µM, TDP1 cell CPT 16µM (no result: HT1080 IDH1KD tx, HT1080NT lethal)
CCSc1nc2cc(OC)c(OC)cc2c(=O)n1CCc1ccccc1	TDP1 cell noCPT 21µM, TDP1 cell CPT 16µM
O=C1Nc2cnc(Cl)nc2Nc2ccccc21	KB-V1 MDR tox inconclusive
CCOc1ccccc1C(=O)Nn1c(C2CCC2)nc2ccccc2c1=O	HT1080NT lethal inconclusive, TDP1 cell noCPT 23µM, TDP1 cell CPT 9.2µM
N#C/C(=C\c1c(Cl)cccc1Cl)c1nc2ccccc2o1	HT1080 IDH1KD tx inconclusive
COc1ccc(Br)cc1/C=N/NS(=O)(=O)c1ccccc1	HT1080 IDH1KD tx inconclusive, HT1080NT lethal inconclusive, TDP1 cell noCPT 7.31µM, TDP1 cell CPT 18.4µM, KB-V1 MDR tox inconclusive, KB-3-1 tox inconclusive
Cc1cccc(C(=O)n2c(=S)nc3ccccn32)c1	TDP1 cell noCPT inconclusive, TDP1 cell CPT inconclusive
Cc1cc2ccccn2c1C(=O)Nc1cccc(Cl)c1	TDP1 cell noCPT inconclusive
COc1ccc(N2CCN(C(=O)Cn3nc(Cc4cccnc4)c4ccccc4c3=O)CC2)cc1	TDP1 cell noCPT inconclusive (no result: HT1080 IDH1KD tx, HT1080NT lethal, KB-V1 MDR tox, KB-3-1 tox)

Source: PubChem BioAssay
